The results in this text go back to PubChem BioAssay (NCI).

About 83,000 compounds went through this panel and 20% of them were active in at least one assay; those are over-represented in the sample as a whole.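 In brief: 96-well plates, 48 h treatment, single concentration, percent growth endpoint.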 A number with no mark means an inactive call. The source made the active and inactive calls.

This assay concerns A498 renal. The assay is described as follows: NCI-60 one-dose screen, 48 h (100 = growth as untreated, 0 = no growth, -100 = all killed). Conditions: 10 µM unless noted. The protocol:
Growth inhibition of the A498 human tumor cell line is measured as a screen for anti-cancer activity. Cells are grown in 96 well plates and exposed to the test compound for 48 hours. Compounds are tested at a single concentration, which is 10^-5 M for most compounds. The reported endpoint is percent growth (GI% or GIPRCNT), where numbers from 0 - 100% represent growth inhibition, and numbers from -100% - 0 represent cell death. For example, a value of 40 represents 60% growth inhibition. A value of 0 means no net growth occurred over the course of the experiment. A value of -40 indicates 40% of cells at the beginning of the experiment died by the end of the experiment. A value of -100 means all cells are dead at the end of the experiment.
NCI-60 Human Tumor Cell Lines Screen was performed using the standard one-dose NCI protocol, which is described in more detail at https://dtp.cancer.gov/discovery_development/nci-60/default.htm.
Compounds with GIPRCNT values below 10 were considered active. Activity score was based on GIPRCNT using the following formula: […]
Score is 0 for GIPRCNT values of 100 or above, 50 for GIPRCNT values of 0, and 100 for GIPRCNT values of -100.
For `Cc1cc(C)cc(NC2=C(Cl)C(=O)c3nc(C)ccc3C2=O)c1`, the growth is 88.3%.

With `COc1ccccc1/C=C/C(=O)c1nnn(-c2ccc(F)cc2)c1C`, the growth was 66.8%.

For the compound `Brc1cc(-c2cc(-c3ccc4c(c3)OC=CO4)[nH]n2)cs1`, the growth was 87.1%.

On to `Cc1cc(=O)[nH]c(O)c1C#N`, for which the growth was 104%.

Take `Cc1ccc2c(n1)C(=O)C(Cl)=C(Nc1ccc(C(=O)OC(C)(C)C)cc1)C2=O`: the growth was 110% [9.25 µM].

Turning to `Fc1cc(F)cc(NNC(=S)c2ccccc2)c1`, the growth is 14.4%.

As for `COc1ccc(/C=N/N=C(/c2ccccc2)c2ccc3nc(-c4ccc(Cl)cc4)[nH]c3c2)cc1`, the growth was 59.8%.

With `COc1cccc2c1[C@H](OC)[C@]13O[C@@]1(C2=O)[C@H](O)[C@H](C)[C@@](O)(C(=O)[C@@H]1O[C@H]1C)[C@@H]3O`, the growth was -82.4% (active).

On to `COc1ccc2c(c1)C=CC1(O2)Oc2ccc(OC)cc2C=C1C` (stereo not given), for which the growth is 7.58% (active).

Turning to `FC(F)(F)c1cc(Br)cc(-c2cc(-c3ccc4c(c3)OCCO4)[nH]n2)c1`, the growth is 11.6%.

As for `CNC(=O)c1cc(Oc2ccc3c(c2)sc2nc(-c4ccc(N(C)C)cc4)cn23)ccn1`, the growth was 7.34% (active).

On to `CC(=O)OC[C@@]12Oc3c(cccc3-c3ccc(O)c4c3O[C@]3(COC(C)=O)C(=C4O)C(=O)C[C@H](C)[C@@H]3OC(C)=O)C(O)=C1C(=O)C[C@H](C)[C@@H]2OC(C)=O`, for which the growth is 1.51% (active).

For `COc1ccc2[nH]cc(/C=N/Nc3ccnc4cc(Cl)ccc34)c2c1`, the growth is -98.6% (active).

Consider `COc1cc(-c2nc(-c3ccccc3)[nH]c2-c2ccnc(NCCCNS(=O)(=O)c3cccc(F)c3)n2)ccc1F`, for which the growth is 68.9%.

As to `CN1CCC[C@]2(C)[C@H]3CC[C@@H]4[C@@H]5[C@H]6OC[C@@]5(CCC6(C)C)CC[C@@]4(C)[C@]3(C)CC[C@H]2C1(C)C`, the growth was 90.1%.

Take `C/C(=C(/C)C1CC1CCNC1CCC(NC(=O)OC(C)(C)C)CC1)c1ccccc1` (stereo not given): the growth was 78%.

With `O=C(CCCCCCNC(=O)C(O)(O)C(F)(F)F)Nc1ncc(-c2ccc(Br)cc2)s1`, the growth was -41.2% (active).

For `CCN(CC)c1ccc(/C=N/NC(=O)c2ccc(S(N)(=O)=O)cc2)cc1`, the growth was 44.3%.

For `CC(C)NC(=O)c1cc(-c2ccc(NC(=O)Nc3ccc(F)cc3)cc2)nc2cccnc12`, the growth was 107%.

As for `CC1=C(C)C(=O)C(Nc2ccc(C)c(C)c2)=C(Br)C1=O`, the growth is 91.1%.

As to `O=S(=O)(NCCCNc1nccc(-c2[nH]c(-c3ccccc3)nc2-c2ccc(F)c(O)c2)n1)c1ccc(C(F)(F)F)cc1`, the growth is 28.3%.

In the case of `CCc1cccc2c3c(sc12)C(c1ccc(F)cc1)C(C#N)=C(/N=C/c1ccc(Cl)cc1)O3` (stereo not given), the growth is -10.4% (active).

For the compound `CN1CCN(c2ccc(Nc3nc(NCCCNS(=O)(=O)c4ccccc4)c4sccc4n3)cc2)CC1`, the growth was 131%.

Turning to `C#C[C@]1(O)CC[C@H]2[C@@H]3CC=C4c5sc(Nc6ncccc6C)nc5CC[C@]4(C)[C@H]3CC[C@@]21C`, the growth was -5.84% (active).

Turning to `CC(=O)Nc1nc(C)c(-c2csc(Nc3ccccc3)n2)s1`, the growth was 16%.

With `CC(C)=CCC[C@](C)(O)[C@H]1CC[C@]2(C)[C@@H]1CC[C@@H]1[C@@]3(C)CC[C@H](N)C(C)(C)[C@@H]3CC[C@]12C`, the growth was 106%.

As to `O=C(Nc1ccc(Cl)c(C(F)(F)F)c1)Nc1ccc2c(ccn2C(=O)c2cccc(F)c2)c1`, the growth is 70.3%.

Take `CN1CCN(Cc2ccc(NC(=O)c3cncc(C#Cc4cnc5ccc(OCC6COC6)nn45)c3)cc2C(F)(F)F)CC1`: the growth was -93.7% (active).

Turning to `CCOC(=O)c1cnc2c(-c3ccc(Cl)c(Cl)c3)cnn2c1`, the growth is 82.8%.

Take `Cc1ccc([C@H]2c3[nH]c4ccccc4c3C[C@H]3C(=O)N(CCCCCCC(=O)NO)CC(=O)N23)s1`: the growth was 76%.

Consider `COc1ccc(/C=N/NC(=O)c2c(N)nn(C)c2Nc2ccccc2)cc1Oc1ccccc1`, for which the growth is 98.6%.

With `O=C(Nc1cc(C(F)(F)F)cc(C(F)(F)F)c1)Nc1ccc2oc(=O)ccc2c1`, the growth was -1.96% (active).

Take `C#Cc1nc(/C=C/C(=O)NO)cs1`: the growth was 17.9%.

Regarding `O=C(CSc1nnc(-c2ccc(Cl)cc2)n1-c1ccccc1)Nc1cccc(F)c1`, the growth is 57.9%.

Consider `O=C1/C(=C/C=C/c2ccco2)SC(=S)N1Cc1ccccc1`, for which the growth is 88.9%.

For `CCCCCC[n+]1ccc(SCC(=O)n2ccc3ccccc32)c2ccccc21`, the growth is 115%.

With `C=C(C)[C@@H]1CC[C@]2(COP(=O)(OCC)OCC)CC[C@]3(C)[C@H](CC[C@@H]4[C@@]5(C)CC[C@H](OP(=O)(OCC)OCC)C(C)(C)[C@@H]5CC[C@]43C)[C@@H]12`, the growth was 66.4%.

Consider `CC(=C(c1ccc(OCCN(C)C)cc1)c1ccc(OCCN(C)C)cc1)c1ccc(Cl)cc1`, for which the growth is -76.1% (active).

For the compound `CNC(=O)c1cc(-n2ccc3cc(NC(=O)Nc4ccc(N5CCN(C)CC5)c(C(F)(F)F)c4)ccc32)ccn1`, the growth was 87.9%.

Take `CC(=O)N(O)CCCCCNC(=O)CCC(=O)N(O)CCCCCNC(=O)CCC(=O)N(O)CCCCCN(CCCCCCCCCC[P+](c1ccccc1)(c1ccccc1)c1ccccc1)CCCCCCCCCC[P+](c1ccccc1)(c1ccccc1)c1ccccc1`: the growth is -3.27% (active).
